The source of these data is PubChem BioAssay (NCI).

Each structure is given as a SMILES string. Where “and” joins values, the source holds several entries; their conditions need not be identical. Equal entries are not always repeated. About 83,000 compounds went through this panel and 20% of them were active in at least one assay; those are over-represented in the sample as a whole.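 Cells were grown in 96-well plates and exposed to the test compound at a single concentration for 48 hours; results are reported as percent growth, with values below 10 considered active.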 Calls of active or inactive are those of the source.

Among the test systems are SR leukemia; RPMI-8226 leukemia; OVCAR-8 ovarian; OVCAR-5 ovarian; OVCAR-4 ovarian; SK-OV-3 ovarian; IGROV1 ovarian; OVCAR-3 ovarian; HS 578T breast; NCI/ADR-RES ovarian.
Holding throughout (experiment): NCI-60 one-dose screen, 48 h (100 = growth as untreated, 0 = no growth, -100 = all killed)
Holding throughout (conditions): 10 µM unless noted

For the compound `Cn1cc(-c2csc(-c3c[nH]c4ccc(F)cc34)n2)c2cnccc21`, the growth is -36% (active) in the assay with SR leukemia; -35.5% (active) with RPMI-8226 leukemia; -1.04% (active) in the assay on OVCAR-8 ovarian; -12.5% (active) with OVCAR-5 ovarian; 10.9% (inactive) in the assay with OVCAR-4 ovarian; 103% (inactive) in the assay with SK-OV-3 ovarian. The growth in the assay on IGROV1 ovarian was -37.1% (active); with OVCAR-3 ovarian it was -73.2% (active); in the assay with HS 578T breast it was -38.1% (active); in the assay on NCI/ADR-RES ovarian it was 11.5% (inactive).
Regarding `Cc1cccc(-c2nnc(SCC(=O)Nc3ncc(Cc4ccccc4)s3)n2N2C(=O)CSC2=S)c1`, the growth was 44.8% (inactive) in the assay with SR leukemia; 77.2% (inactive) with RPMI-8226 leukemia; 24.7% (inactive) in the assay on OVCAR-8 ovarian; 72.7% (inactive) in the assay on OVCAR-5 ovarian; -14.9% (active) in the assay with OVCAR-4 ovarian; 87.2% (inactive) in the assay with SK-OV-3 ovarian. The growth is 50.5% (inactive) in the assay on IGROV1 ovarian, 50.8% (inactive) with OVCAR-3 ovarian, 1.22% (active) in the assay on HS 578T breast and 80.2% (inactive) with NCI/ADR-RES ovarian.
As to `CCOC(=O)CCCn1c(-c2ccccc2)cc(-c2ccccc2)c(C#N)c1=O`, the growth with SR leukemia is 63.7% (inactive); in the assay on RPMI-8226 leukemia it was 87.2% (inactive); in the assay with OVCAR-8 ovarian it was 85.6% (inactive); with OVCAR-5 ovarian, 99.5% (inactive); in the assay on OVCAR-4 ovarian, 94.8% (inactive); with SK-OV-3 ovarian, 100% (inactive). Further, the growth in the assay on IGROV1 ovarian was 77.2% (inactive); in the assay with OVCAR-3 ovarian, 103% (inactive); in the assay on HS 578T breast, 67.8% (inactive); in the assay with NCI/ADR-RES ovarian it was 72% (inactive).
Take `Cc1nc2sc(C(=O)Nc3cccc4ccccc34)c(N)c2cc1C(=O)/C=C/c1ccccc1`: the growth was 13.2% (inactive) with SR leukemia; -27% (active) in the assay with RPMI-8226 leukemia; -13.9% (active) in the assay with OVCAR-8 ovarian; 13.6% (inactive) in the assay on OVCAR-5 ovarian; 34.6% (inactive) in the assay with OVCAR-4 ovarian; 27.1% (inactive) in the assay on SK-OV-3 ovarian. The growth in the assay with IGROV1 ovarian was 4.15% (active); in the assay with OVCAR-3 ovarian, -67.8% (active); with HS 578T breast, 16.1% (inactive); in the assay on NCI/ADR-RES ovarian it was -11.3% (active).
On to `CCCCCCCCn1ccc2cc(NC(=O)CN3CCN(c4nc(C)cc(N5CCCCC5)n4)CC3)ccc21`, for which the growth was 53.3% (inactive) with SR leukemia; 59.9% (inactive) in the assay with RPMI-8226 leukemia; 90.2% (inactive) in the assay on OVCAR-8 ovarian; 103% (inactive) in the assay on OVCAR-5 ovarian; 82.7% (inactive) in the assay with OVCAR-4 ovarian; 98.8% (inactive) in the assay on SK-OV-3 ovarian. Moreover, the growth with IGROV1 ovarian was 73.9% (inactive); with OVCAR-3 ovarian, 94.4% (inactive); with HS 578T breast, 91.5% (inactive); in the assay with NCI/ADR-RES ovarian, 85.8% (inactive).
`CCOc1nc(-c2ccccc2)cc2c(O)c(C(=O)N/N=C/c3ccc(N(C)C)cc3)[nH]c(=O)c12`: the growth with SR leukemia was 101% (inactive); in the assay with RPMI-8226 leukemia it was 102% (inactive); in the assay with OVCAR-8 ovarian, 115% (inactive); with OVCAR-5 ovarian it was 115% (inactive); with OVCAR-4 ovarian, 148% (inactive); with SK-OV-3 ovarian, 197% (inactive). In addition, the growth was 15.7% (inactive) in the assay with IGROV1 ovarian, 111% (inactive) with OVCAR-3 ovarian, 94.1% (inactive) with HS 578T breast and 105% (inactive) with NCI/ADR-RES ovarian.
For `O=C1C(=C(O)c2ccccc2)C(=O)c2ccccc21`, the growth with SR leukemia is 115% (inactive); with RPMI-8226 leukemia, 94.3% (inactive); in the assay on OVCAR-8 ovarian, 105% (inactive); in the assay with OVCAR-5 ovarian, 104% (inactive); with OVCAR-4 ovarian it was 101% (inactive); with SK-OV-3 ovarian it was 101% (inactive). In addition, the growth with IGROV1 ovarian is 106% (inactive); with OVCAR-3 ovarian it was 109% (inactive); in the assay on HS 578T breast, 120% (inactive); in the assay on NCI/ADR-RES ovarian, 108% (inactive).
In the case of `COc1ccc(-c2cc(=O)c3c(O)cc(O)cc3o2)cc1`, the growth in the assay with SR leukemia was 59.9% (inactive) and 69.1% (inactive); in the assay on RPMI-8226 leukemia it was 87.6% (inactive) and 87.3% (inactive); in the assay with OVCAR-8 ovarian, 103% (inactive) and 90.2% (inactive); with OVCAR-5 ovarian, 112% (inactive) and 130% (inactive); with OVCAR-4 ovarian, 118% (inactive) and 102% (inactive); with SK-OV-3 ovarian it was 112% (inactive) and 135% (inactive). Moreover, the growth is 125% (inactive) and 113% (inactive) in the assay on IGROV1 ovarian; 112% (inactive) and 81% (inactive) with OVCAR-3 ovarian; 120% (inactive) and 97% (inactive) in the assay on HS 578T breast; 99.6% (inactive) and 99.1% (inactive) with NCI/ADR-RES ovarian.
Consider `C=C(c1ccc(C(=O)O)cc1)c1cc2c(cc1C)C(C)(C)CCC2(C)C`, for which the growth in the assay on SR leukemia was 46.1% (inactive) and 84.9% (inactive); in the assay on RPMI-8226 leukemia, 2.66% (active) and 61% (inactive); with OVCAR-8 ovarian, 77% (inactive) and 80.6% (inactive); in the assay with OVCAR-5 ovarian it was 91% (inactive) and 79.7% (inactive); in the assay with OVCAR-4 ovarian, 95.4% (inactive) and 86.9% (inactive); in the assay with SK-OV-3 ovarian it was 88.7% (inactive) and 77.8% (inactive). For the same compound, the growth with IGROV1 ovarian is 98.9% (inactive) and 79.8% (inactive); in the assay on OVCAR-3 ovarian it was 88.8% (inactive) and 82.6% (inactive); with HS 578T breast, 126% (inactive) and 68.1% (inactive); in the assay on NCI/ADR-RES ovarian it was 71.9% (inactive) and 72.9% (inactive).
For the compound `COC1=CC(=O)C(OC)=C(O)C1=O`, the growth in the assay with SR leukemia was 107% (inactive); in the assay on RPMI-8226 leukemia it was 110% (inactive); in the assay with OVCAR-8 ovarian, 103% (inactive); in the assay with OVCAR-5 ovarian, 95.2% (inactive); in the assay on OVCAR-4 ovarian, 90.8% (inactive); in the assay on SK-OV-3 ovarian, 91% (inactive). Also, the growth with IGROV1 ovarian is 103% (inactive); in the assay on OVCAR-3 ovarian it was 105% (inactive); in the assay with HS 578T breast it was 113% (inactive); with NCI/ADR-RES ovarian it was 101% (inactive).
With `NC(N)=NC(N)=NCCCc1ccco1`, the growth with SR leukemia is 110% (inactive); with RPMI-8226 leukemia it was 106% (inactive); with OVCAR-8 ovarian, 96% (inactive); in the assay with OVCAR-5 ovarian, 114% (inactive); in the assay on OVCAR-4 ovarian it was 104% (inactive); in the assay on SK-OV-3 ovarian, 103% (inactive). In addition, the growth in the assay with IGROV1 ovarian was 99.8% (inactive); in the assay with OVCAR-3 ovarian it was 102% (inactive); in the assay with HS 578T breast, 109% (inactive); in the assay on NCI/ADR-RES ovarian, 103% (inactive).
On to `O=C1/C(=C/c2ccccc2)CN(C(=O)C(Cl)Cl)C/C1=C\c1ccccc1`, for which the growth is -4.98% (active) in the assay with SR leukemia; -25.6% (active) with RPMI-8226 leukemia; 10.7% (inactive) with OVCAR-8 ovarian; 31.7% (inactive) with OVCAR-5 ovarian; 29.7% (inactive) in the assay on OVCAR-4 ovarian; 90.2% (inactive) in the assay with SK-OV-3 ovarian. In addition, the growth with IGROV1 ovarian was -25.1% (active); in the assay on OVCAR-3 ovarian, -52.7% (active); in the assay with HS 578T breast it was 4.17% (active); in the assay on NCI/ADR-RES ovarian it was 13.5% (inactive).
